The values below come from PubChem BioAssay.

What is called inhibition is the drop in the measured response relative to a control, in per cent.

Results filed as inconclusive are left out. The source made the active and inactive calls.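 The calls were made as follows, unless noted: active = inhibition above the screen-wide mean plus 3 SD, about 51%; inactive = the rest.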

A short description of assay [1]: rapamycin-like changes in RPL19A-GFP expression – cell-based, S. cerevisiae, multiplex flow cytometry, primary screen (AID 1862; in the data active = percent of DMSO control GFP below about 86%;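 also: lower values mimic rapamycin by blocking the RPL19A rise seen in DMSO cells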). As to conditions: S. cerevisiae RPL19A-GFP strain, flow cytometry fluorescence, 3 h; at 10 µM; stronger effect = lower value.
Assay [2] is described as follows: TOR pathway GLN3 branch reporter MEP2-GFP changes – S. cerevisiae, multiplex flow cytometry, primary screen (AID 1867;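 active = GFP response, as percent of the DMSO control, above the screen-wide mean plus 3 SD, about 139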;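 also: median GFP channel fluorescence of barcode-gated MEP2-GFP cells measured by flow cytometry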). The settings on record: S. cerevisiae MEP2-GFP strain, 3 h, at 10 µM, stronger effect = higher value, 100% means same as DMSO wells.
Assay [3] in a line: TOR pathway RTG branch CIT2 reporter changes – S. cerevisiae, GFP fusion, multiplex flow cytometry, primary screen (AID 1870;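 active = percent response above a set limit, the screen-wide mean plus 3 SD, cut at about 130% in these data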;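 also: barcoded CIT2-GFP strain pooled with four other GFP strains with rapamycin as positive control; median GFP fluorescence per well over plate mean of DMSO wells so 100% = DMSO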). The settings on record: S. cerevisiae CIT2-GFP expression, 3 h, at 10 µM, stronger effect = higher value.
The nature of assay [4]: TOR pathway LAP4-GFP level changes – S. cerevisiae, multiplex flow cytometry, primary screen (AID 1873;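 active = GFP signal, as percent of the solvent control, above the screen mean plus 3 SD, about 149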). As to conditions: S. cerevisiae LAP4-GFP expression, 3 h, at 10 µM, stronger effect = higher value. In general terms: In flow cytometry, cells or beads pass a laser one at a time.
The nature of assay [5]: yeast AGP1-GFP level changes, GLN3 branch – cell-based, multiplex flow cytometry, S. cerevisiae, primary screen (AID 1887;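 active = GFP signal above the screen-wide mean plus 3 SD, that is over about 124.5% of the solvent control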;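 also: AGP1-GFP fusion strain of S. cerevisiae within a five-strain barcoded multiplex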). As to conditions: 3 h, at 10 µM, stronger effect = higher value.
A short description of assay [6]: reduced mouse 2C T cell binding to pMHC/ICAM-1 vesicles – MLPCN validation set, flow cytometry, LFA-1/ICAM-1 modulator project, pilot screen (AID 2523;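 active = response below a set limit, under 55% cells CD8-positive and vesicle-bound, and CD8 cells' 90th-percentile brightness under 279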;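 as to vesicle binding response: mean PE anti-B7-1 fluorescence of CD8+ cells relative to row control; 100% = QL9-loaded vesicles with DMSO vehicle in the same plate row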). The settings on record: 2C mouse CD8+ T cells, at 7 µM, stronger effect = lower value; double positive events: measured here: CD8+/vesicle+ event percentage.
The target in assay [7] is Integrin beta-1 (Homo sapiens) + Integrin alpha-4 (Homo sapiens) (UniProt P13612+P05556). The assay can be described thus: alpha4beta1 integrin LIBS antibody binding reduction – U937 cells, HUTS-21 mAb, flow cytometry, validation set, VLA-4 allosteric modulator project, pilot screen (AID 2674;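 active = inhibition above 50%, about 3 SD of the validation set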;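 also: antibody binding induced by the VLA-4 ligand LDV present at three times its Kd; 0% = LDV ligand with antibody and no compound and 100% = antibody without LDV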). As to conditions: HUTS-21 LIBS mAb binding, at 6.7 µM, stronger effect = higher value, binding induced by LDV ligand.
Sequence of Integrin beta-1 (Homo sapiens) + Integrin alpha-4 (Homo sapiens) (P05556 whole entry, looked up): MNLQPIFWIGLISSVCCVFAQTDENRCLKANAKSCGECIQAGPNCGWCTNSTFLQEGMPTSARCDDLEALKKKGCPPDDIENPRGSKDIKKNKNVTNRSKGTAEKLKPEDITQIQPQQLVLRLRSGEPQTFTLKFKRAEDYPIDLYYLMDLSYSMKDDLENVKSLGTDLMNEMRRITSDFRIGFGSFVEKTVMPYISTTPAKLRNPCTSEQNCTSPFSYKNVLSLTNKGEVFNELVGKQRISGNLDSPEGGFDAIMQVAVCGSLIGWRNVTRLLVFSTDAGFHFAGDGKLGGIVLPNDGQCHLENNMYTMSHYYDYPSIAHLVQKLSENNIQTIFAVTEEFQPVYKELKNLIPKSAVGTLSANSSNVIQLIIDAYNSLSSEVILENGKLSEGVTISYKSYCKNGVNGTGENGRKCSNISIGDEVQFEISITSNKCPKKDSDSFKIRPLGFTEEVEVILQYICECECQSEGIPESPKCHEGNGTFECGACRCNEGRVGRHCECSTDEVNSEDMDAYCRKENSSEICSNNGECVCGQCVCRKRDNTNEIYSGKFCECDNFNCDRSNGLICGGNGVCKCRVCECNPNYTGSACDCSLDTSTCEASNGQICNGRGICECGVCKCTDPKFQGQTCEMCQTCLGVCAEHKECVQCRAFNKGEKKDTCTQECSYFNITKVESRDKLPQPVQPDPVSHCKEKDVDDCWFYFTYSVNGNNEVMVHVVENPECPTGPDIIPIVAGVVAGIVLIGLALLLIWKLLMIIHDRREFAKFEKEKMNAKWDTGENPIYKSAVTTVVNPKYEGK
Sequence of Integrin beta-1 (Homo sapiens) + Integrin alpha-4 (Homo sapiens) (P13612 whole entry, looked up): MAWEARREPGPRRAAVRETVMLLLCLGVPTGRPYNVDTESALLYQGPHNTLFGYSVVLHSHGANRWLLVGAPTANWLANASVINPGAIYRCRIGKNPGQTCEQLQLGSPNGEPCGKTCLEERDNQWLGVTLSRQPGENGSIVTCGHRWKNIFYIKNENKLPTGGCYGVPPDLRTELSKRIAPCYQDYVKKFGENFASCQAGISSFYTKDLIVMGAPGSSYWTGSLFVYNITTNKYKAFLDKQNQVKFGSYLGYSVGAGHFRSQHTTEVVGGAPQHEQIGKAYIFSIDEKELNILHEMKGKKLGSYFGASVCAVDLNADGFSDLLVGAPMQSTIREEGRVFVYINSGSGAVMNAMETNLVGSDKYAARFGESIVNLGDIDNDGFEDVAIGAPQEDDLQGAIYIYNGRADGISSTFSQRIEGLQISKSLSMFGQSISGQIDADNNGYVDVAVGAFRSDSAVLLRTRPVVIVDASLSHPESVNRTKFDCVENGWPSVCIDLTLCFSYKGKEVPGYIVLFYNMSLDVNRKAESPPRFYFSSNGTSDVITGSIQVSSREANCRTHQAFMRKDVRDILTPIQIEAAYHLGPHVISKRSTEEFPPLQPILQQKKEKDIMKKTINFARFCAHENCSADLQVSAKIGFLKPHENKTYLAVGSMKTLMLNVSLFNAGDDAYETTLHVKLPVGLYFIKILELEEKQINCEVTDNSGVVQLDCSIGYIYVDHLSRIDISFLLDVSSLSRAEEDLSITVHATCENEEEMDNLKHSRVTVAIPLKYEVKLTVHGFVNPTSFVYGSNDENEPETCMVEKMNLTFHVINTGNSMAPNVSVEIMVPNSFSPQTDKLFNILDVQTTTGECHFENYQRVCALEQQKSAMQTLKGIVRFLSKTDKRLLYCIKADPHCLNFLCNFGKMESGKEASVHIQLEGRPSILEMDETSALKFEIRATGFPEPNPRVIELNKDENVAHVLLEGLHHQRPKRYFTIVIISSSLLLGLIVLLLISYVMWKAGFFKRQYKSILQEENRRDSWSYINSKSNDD

Assay [8] in a line: calorie-restriction mimetic ROS inhibitors, yeast – validation compound set, pilot screen (AID 2706;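 active = superoxide response below 65% of plate, a cut near 3 SD across the whole screen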;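 also: yeast exposed to compound for one week at 30 degrees C before staining; 100% = mean of all compound wells on the same plate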). As to conditions: S. cerevisiae aging, superoxide DHE fluorescence; at 10 µM, stronger effect = lower value.
Assay [9] has as its target Beta-adrenergic receptor kinase 1 (Homo sapiens) (UniProt P25098). The assay can be described thus: GRK2 binders displacing RNA aptamer, biochemical, validation, human GRK2, bead flow cytometry (AID 488806;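 active = aptamer binding inhibition above 30%, about 3 SD of noise from non-fluorescent compounds; inactive = inhibition at or below 30%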). The settings on record: bead-bound GRK2, FAM-aptamer displacement, at 10 µM, stronger effect = higher value.
Assay [10] has as its target AP-2 complex subunit beta (Homo sapiens) (UniProt P63010). The assay can be described thus: beta-arrestin/AP2 interaction blockers – biochemical, validation set, GST-AP2 beads, flow cytometry, pilot screen (AID 504541;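 active = inhibition above 54%, about 3 SD of non-fluorescent compounds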;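 also: AP2 carries R879A mutation and is captured from E. coli lysate; bead-bound FITC arrestin peptide fluorescence measuring arrestin peptide binding to AP2; 0% = DMSO wells and 100% = excess unlabeled arrestin peptide control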). As to conditions: FITC arrestin peptide, at 10 µM, stronger effect = higher value, AP2 beta2 appendage fragment, R879A mutant.
Assay [11] in a line: cytosolic pH regulators acting via V-ATPase – S. cerevisiae, pHLuorin, HTS validation (AID 504600; in the data active = response above about 15%;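 also: plate controls were DMSO for no effect and reference compound for full effect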). The settings on record: V-ATPase proton transport, at 10 µM, stronger effect = higher value.
Assay [12] relates to anti-desmoglein-3 scFv antibody binding to human DSG3. The assay can be described thus: blockers of pathogenic pemphigus antibody–desmoglein-3 binding – biochemical, validation compound set, bead-based, flow cytometry, pilot screen (AID 588368;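 active = binding below the plate cutoff, the plate median minus 3 SD, with a reading above zero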;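 also: signal is the median channel fluorescence of bead-bound GFP antibody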). As to conditions: Protein G beads, DSG3-Fc, scFv-GFP binding, at 10 µM, stronger effect = lower value.
Assay [13] in a line: Nile Red efflux blockade in pump-expressing yeast – validation compound set, multiplex, phenotypic, pilot screen (AID 588506;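 active = efflux inhibition above 0.42, the validation set average plus 4 SD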;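 also: Nile Red retained in cells so higher fluorescence means more efflux inhibition; 0 = negative control wells and 1 = enniatin B 25 µM full block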). As to conditions: S. cerevisiae pump-expressing triplex, Nile Red efflux flow cytometry; at 10 µM; stronger effect = higher value; the pumps come from Candida albicans.
Assay [14] has as its target ATP-binding cassette sub-family B member 6 (Homo sapiens) (UniProt Q9NP58). The assay can be described thus: blockers of ABCB6-driven porphyrin uptake – K562-ABCB6 cells, flow cytometry, validation set, pilot screen (AID 588550).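 Also: 0% = DMSO wells and 100% = benzethonium chloride 70 µM positive control.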 As to conditions: K562-ABCB6 porphyrin accumulation, 1 h, at 10 µM, stronger effect = higher value.
A short description of assay [15]: AML differentiation inducers, ER-HoxA9 marrow cells – cell-based, GFP/MAC1 double positive, flow cytometry, validation set, primary screen (AID 588685;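 active = differentiation response of at least 50%, scaled between solvent and reference control, from cells with both markers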;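 also: compound exposure lasts four days before antibody staining and flow analysis; 0% = DMSO wells and 100% = 5 µM fulvestrant positive control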). The settings on record: stronger effect = higher value, normalized: vehicle 0, fulvestrant 100.

Sequence of Beta-adrenergic receptor kinase 1 (Homo sapiens) (P25098 whole entry, looked up): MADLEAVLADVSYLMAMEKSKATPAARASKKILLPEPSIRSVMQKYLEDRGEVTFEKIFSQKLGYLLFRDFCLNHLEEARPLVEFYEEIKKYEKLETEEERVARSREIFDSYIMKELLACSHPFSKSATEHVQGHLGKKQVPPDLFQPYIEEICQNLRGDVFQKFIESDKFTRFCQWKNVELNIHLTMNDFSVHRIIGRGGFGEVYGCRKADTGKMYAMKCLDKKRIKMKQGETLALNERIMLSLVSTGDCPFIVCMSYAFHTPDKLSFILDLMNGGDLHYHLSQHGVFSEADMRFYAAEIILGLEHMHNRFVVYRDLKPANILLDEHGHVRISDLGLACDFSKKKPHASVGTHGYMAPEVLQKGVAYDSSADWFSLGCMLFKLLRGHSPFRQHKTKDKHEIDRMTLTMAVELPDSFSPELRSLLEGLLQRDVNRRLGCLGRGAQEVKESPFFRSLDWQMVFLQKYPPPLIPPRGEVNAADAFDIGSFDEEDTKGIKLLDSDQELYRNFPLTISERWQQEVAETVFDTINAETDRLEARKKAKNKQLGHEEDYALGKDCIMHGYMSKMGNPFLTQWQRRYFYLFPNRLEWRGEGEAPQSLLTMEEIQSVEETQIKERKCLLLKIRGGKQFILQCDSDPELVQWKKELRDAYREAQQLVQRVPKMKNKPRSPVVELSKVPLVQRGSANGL
Sequence of ATP-binding cassette sub-family B member 6 (Homo sapiens) (Q9NP58 whole entry, looked up): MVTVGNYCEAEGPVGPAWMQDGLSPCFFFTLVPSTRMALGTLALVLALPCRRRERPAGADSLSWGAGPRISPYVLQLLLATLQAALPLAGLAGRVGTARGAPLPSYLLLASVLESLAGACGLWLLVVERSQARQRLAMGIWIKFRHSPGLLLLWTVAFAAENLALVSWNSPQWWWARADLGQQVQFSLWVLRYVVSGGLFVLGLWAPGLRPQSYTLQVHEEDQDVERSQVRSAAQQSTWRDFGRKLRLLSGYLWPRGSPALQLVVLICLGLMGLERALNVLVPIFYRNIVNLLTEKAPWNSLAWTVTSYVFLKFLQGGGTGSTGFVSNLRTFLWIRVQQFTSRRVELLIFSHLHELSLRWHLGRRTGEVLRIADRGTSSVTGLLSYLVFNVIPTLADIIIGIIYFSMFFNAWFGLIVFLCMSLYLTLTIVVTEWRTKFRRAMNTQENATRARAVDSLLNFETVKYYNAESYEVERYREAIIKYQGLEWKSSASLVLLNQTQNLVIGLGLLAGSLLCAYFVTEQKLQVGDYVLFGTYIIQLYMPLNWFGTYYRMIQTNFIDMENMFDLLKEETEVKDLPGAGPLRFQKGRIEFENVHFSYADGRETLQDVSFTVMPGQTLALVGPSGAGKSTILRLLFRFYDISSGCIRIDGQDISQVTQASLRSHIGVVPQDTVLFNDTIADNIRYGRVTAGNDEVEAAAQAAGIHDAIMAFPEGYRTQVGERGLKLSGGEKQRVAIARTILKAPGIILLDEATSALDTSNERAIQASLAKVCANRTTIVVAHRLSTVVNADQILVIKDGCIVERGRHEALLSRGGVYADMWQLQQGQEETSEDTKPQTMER
Sequence of AP-2 complex subunit beta (Homo sapiens) (P63010 whole entry, looked up, the tested form may be a part, one chain of several): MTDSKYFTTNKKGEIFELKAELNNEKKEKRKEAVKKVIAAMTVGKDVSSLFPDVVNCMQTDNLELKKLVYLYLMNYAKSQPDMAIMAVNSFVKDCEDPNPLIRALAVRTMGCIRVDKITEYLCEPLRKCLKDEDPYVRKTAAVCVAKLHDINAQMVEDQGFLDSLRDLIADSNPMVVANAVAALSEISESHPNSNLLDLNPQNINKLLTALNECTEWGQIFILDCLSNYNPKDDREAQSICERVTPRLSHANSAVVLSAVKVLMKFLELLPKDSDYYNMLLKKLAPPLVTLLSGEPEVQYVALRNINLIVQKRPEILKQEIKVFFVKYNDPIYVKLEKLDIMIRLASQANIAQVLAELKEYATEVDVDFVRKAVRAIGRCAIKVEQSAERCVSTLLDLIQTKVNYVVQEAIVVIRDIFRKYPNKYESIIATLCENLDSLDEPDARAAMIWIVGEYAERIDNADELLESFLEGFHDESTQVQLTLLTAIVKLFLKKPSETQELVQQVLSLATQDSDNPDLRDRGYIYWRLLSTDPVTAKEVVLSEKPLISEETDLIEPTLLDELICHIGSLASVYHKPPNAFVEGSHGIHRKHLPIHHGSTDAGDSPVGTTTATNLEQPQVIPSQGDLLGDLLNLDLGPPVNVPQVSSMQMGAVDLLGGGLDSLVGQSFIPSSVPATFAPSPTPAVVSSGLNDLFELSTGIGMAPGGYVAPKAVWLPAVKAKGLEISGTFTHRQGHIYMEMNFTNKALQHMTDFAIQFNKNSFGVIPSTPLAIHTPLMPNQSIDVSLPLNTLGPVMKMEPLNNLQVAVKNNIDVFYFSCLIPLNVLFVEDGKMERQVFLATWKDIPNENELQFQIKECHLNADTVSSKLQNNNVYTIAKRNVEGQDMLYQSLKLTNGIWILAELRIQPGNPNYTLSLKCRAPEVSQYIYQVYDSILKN

`COc1ccc2nc(Nc3nc(CSc4ccc(C)cc4)cc(=O)[nH]3)nc(C)c2c1`: the percent of DMSO control GFP in [1] was 99% (inactive). For the same molecule, the GFP response vs DMSO in assay [2] is 103% (inactive); in assay [4], 90.3% (inactive). Also, in assay [3], the percent response of DMSO control is 98.8% (inactive). Further, the GFP response, % of DMSO in [5] is 104% (inactive). In [6], this molecule had a double positive events of 63.5%. Besides, in assay [6], the vesicle binding response was 217% (inactive). In addition, the inhibition in [7] was 8.15% (inactive); in assay [10], 8.24% (inactive); in [14] it was 6% (inactive). Further, the superoxide response (% of plate) in assay [8] was 104% (inactive). Further, the aptamer binding inhibition in [9] is 0% (inactive). The response in assay [11] is -0.97% (inactive). In addition, the binding (% of control) in assay [12] is 103% (inactive). In [13], the efflux inhibition (fraction of control) was -0.43 (inactive). The differentiation response in assay [15] is -24.4% (inactive).
For `Cc1cnc(C(=O)NCCc2ccc(S(=O)(=O)NC(=O)NC3CCCCC3)cc2)cn1`, the percent of DMSO control GFP in [1] was 93.9% (inactive). Also, the GFP response vs DMSO is 93.8% (inactive) in assay [2] and 92.3% (inactive) in assay [4]. In addition, the percent response of DMSO control in assay [3] is 110% (inactive). For the same molecule, the GFP response, % of DMSO in assay [5] was 92.2% (inactive). The molecule also had a double positive events in [6] of 65%. Besides, in [6], the vesicle binding response was 230% (inactive). The figures for the inhibition in [7], in assay [10] and in [14] were -9.57% (inactive), -11.4% (inactive) and 4% (inactive), respectively. The superoxide response (% of plate) in [8] is 95.2% (inactive). For the same molecule, the aptamer binding inhibition in assay [9] is 2% (inactive). In assay [11], the response is -3.18% (inactive). In addition, the binding (% of control) in assay [12] is 104% (inactive). Also, in assay [13], the efflux inhibition (fraction of control) is -0.12 (inactive). The differentiation response in assay [15] is -3.43% (inactive).
With `CCc1cc(=O)oc2cc(C)c(CN3CCCC(C)C3)c(O)c12` (stereo not given), the percent of DMSO control GFP in [1] is 102% (inactive). Moreover, the GFP response vs DMSO in assay [2] was 103% (inactive); in [4], 84.3% (inactive). Moreover, the percent response of DMSO control in assay [3] was 103% (inactive). Further, the GFP response, % of DMSO in assay [5] was 94.9% (inactive). In assay [6], this molecule showed a double positive events of 52.2%. In addition, the vesicle binding response in [6] is 161% (inactive). Moreover, the inhibition is -5.84% (inactive) in [7], 26.7% (inactive) in [10] and 5% (inactive) in assay [14]. Moreover, in assay [8], the superoxide response (% of plate) was 105% (inactive). Moreover, the aptamer binding inhibition in assay [9] is 2% (inactive). Further, the response in assay [11] was -0.18% (inactive). For the same molecule, the binding (% of control) in [12] was 73.4% (inactive). In addition, in assay [13], the efflux inhibition (fraction of control) is 0.18 (inactive). Further, the differentiation response in [15] is -18% (inactive).
With `COc1ccc(C2N3CC4(C)CN2CC(C)(C3)C4)cc1OC` (stereo not given), the percent of DMSO control GFP in assay [1] is 103% (inactive). Also, the GFP response vs DMSO in assay [2] is 99.9% (inactive); in [4], 87.3% (inactive). The percent response of DMSO control in [3] is 107% (inactive). In assay [5], the GFP response, % of DMSO is 107% (inactive). For the same molecule, the double positive events in [6] stood at 52.7%. For the same molecule, the vesicle binding response in [6] was 177% (inactive). Moreover, the inhibition in assay [7] is -0.24% (inactive); in [10], 9.79% (inactive); in [14] it was 6% (inactive). Further, the superoxide response (% of plate) in assay [8] was 96.9% (inactive). Further, the aptamer binding inhibition in [9] was 1% (inactive). For the same molecule, the response in assay [11] was 2.37% (inactive). For the same molecule, the binding (% of control) in assay [12] is 99% (inactive). For the same molecule, the efflux inhibition (fraction of control) in assay [13] is -0.09 (inactive). Moreover, the differentiation response in assay [15] is -13.1% (inactive).
Take `C[N+]12CCC(CC1)C(OC(=O)C(O)(c1ccccc1)c1ccccc1)C2` (stereo not given): the percent of DMSO control GFP in [1] is 96.8% (inactive). The GFP response vs DMSO in assay [2] is 96.9% (inactive); in [4], 100% (inactive). The percent response of DMSO control in assay [3] is 99.8% (inactive). In assay [5], the GFP response, % of DMSO was 95.8% (inactive). In addition, in assay [6], the double positive events amounted to 60.6%. Also, in [6], the vesicle binding response is 211% (inactive). The inhibition in assay [7] is 2.56% (inactive); in assay [10], -2.25% (inactive); in assay [14] it was 10% (inactive). In addition, in assay [8], the superoxide response (% of plate) was 104% (inactive). In assay [9], the aptamer binding inhibition was -2% (inactive). The response in assay [11] was 2.36% (inactive). The binding (% of control) in assay [12] was 102% (inactive). In addition, the efflux inhibition (fraction of control) in assay [13] is -0.35 (inactive). Also, the differentiation response in assay [15] was -21.2% (inactive).
